The values below come from PubChem BioAssay (Tox21).

Assay [1] is described as follows: qHTS assay to identify small molecule agonists of the vitamin D receptor (VDR) signaling pathway - cell viability counter screen (AID 743224). For activity change, negative = cytotoxicity: series mostly up to about 63 µM; % is set by controls: 0 for no effect and ±100 for the full control effect. Note: nearly all actives have a fitted effect of over 50% in size. Note: potency is the fitted concentration of half-maximal effect. The method, boiled down:
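Counter screen run in the same wells as the VDR-bla reporter assay: CellTiter-Glo luminescence, 30 min at room temperature, after 16 h compound treatment at 37C of cells pre-plated for 4 h.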
On the technique in general: qHTS replaces the single test concentration by a dilution series.

Assay [2] in a line: qHTS assay to identify small molecule agonists of the endoplasmic reticulum stress response signaling pathway (AID 1159516; active = well fitted activation curve with a large enough effect in the signal ratio in the repeat runs, not every such curve was filed as active; the % refers to the signal ratio; note: % is set by controls: 0 for no effect and ±100 for the full control effect). The method, boiled down: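 Ratiometric FRET readout (405 nm excitation; 460 and 530 nm emission) of a beta-lactamase gene driven by the ER stress response element, after 2 hr substrate loading. HeLa ESRE-bla cells were seeded overnight and treated with compounds for only 5 hr at 37 C.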

Assay [3] can be described thus: qHTS assay to identify small molecule agonists of the endoplasmic reticulum stress response signaling pathway - cell viability counter screen (AID 1159517; calls by dose curve; note: nearly all actives have a fitted effect of over 50% in size; note: potency is the fitted concentration of half-maximal effect; for activity change, negative = cytotoxicity: series mostly up to about 61 µM; % is set by controls: 0 for no effect and ±100 for the full control effect). The method, boiled down:
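ESRE-bla HeLa cells (1,500/well) were plated overnight at 37 C and exposed to compounds for 5 hr. After the 2 hr beta-lactamase substrate read, CellTiter-Glo went into the same wells, and luminescence was read after 30 min at room temperature.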

In assay [4] the target is Nuclear receptor ROR-gamma (Homo sapiens) (UniProt P51449). In words: qHTS assay to identify small molecule antagonists of the retinoid-related orphan receptor gamma (ROR-gamma) signaling pathway (AID 1159521; note: nearly all actives have a fitted effect of over 50% in size; note: potency is the fitted concentration of half-maximal effect). The method, boiled down:
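Screening format: cell-based luciferase reporter in CHO cells with doxycycline-inducible RORγ. Compound pre-exposure lasts 2 h, doxycycline is 1 uM final, induction runs 16 h at 37 C, and ONE-Glo luminescence is read.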

A short description of assay [5]: qHTS assay to identify small molecule agonists of the AP-1 signaling pathway - cell viability counter screen (AID 1159525; calls by dose curve; note: nearly all actives have a fitted effect of over 55% in size; note: potency is the fitted concentration of half-maximal effect). The method, boiled down: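 Intracellular ATP by Cell Titer Glo luminescence (30 min, RT) in the same ME-180 AP-1-bla wells after the 5 h compound exposure at 37 °C. Normalised to tetra n-octyl ammonium bromide and DMSO controls.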
Assay [6] can be described thus: qHTS assay to identify small molecule agonists of the AP-1 signaling pathway (AID 1159526; calls by dose curve; note: % is set by controls: 0 for no effect and ±100 for the full control effect).
Assay [7] can be described thus: qHTS assay to identify small molecule antagonists of the vitamin D receptor (VDR) signaling pathway - cell viability counter screen (AID 743225). Note: nearly all actives have a fitted effect of over 50% in size. Note: potency is the fitted concentration of half-maximal effect. In a few lines: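 In this counter screen, VDR-bla HEK 293T cells receive test compound plus 3 nM final calcitriol for 16 h at 37C. Room-temperature steps of 2 h with the beta-lactamase substrate, then 30 min with CellTiter-Glo, precede the luminescence read.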

The nature of assay [8]: qHTS assay to identify small molecule antagonists of the retinoid-related orphan receptor gamma (ROR-gamma) signaling pathway - cell viability counter screen (AID 1159520). Note: nearly all actives have a fitted effect of over 50% in size. Note: potency is the fitted concentration of half-maximal effect. The method, boiled down: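 Cytotoxicity was read from cellular ATP (CellTiter-Glo luminescence) after 16 hr at 37 C with 1 uM doxycycline induction. The inducer was added 2 hr after compound transfer to Tet-on ROR gamma CHO cells.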

For assay [9], the target named is Retinoic acid receptor RXR-alpha (Homo sapiens) (UniProt P19793). In words: qHTS assay to identify small molecule agonists of the RXR signaling pathway (AID 1159527; calls by dose curve; note: % is set by controls: 0 for no effect and ±100 for the full control effect; nearly all actives have a fitted effect of over 35% in size). The method, boiled down:
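Fluorescence ratio readout (460 vs 530 nm) from GeneBLAzer RXR-alpha HEK 293T cells after 16 hr compound treatment; cells seeded 5 hr beforehand in low-serum, charcoal-stripped medium.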

Inconclusive results are not listed. A number with no mark means an inactive call. Activity calls are given as the source filed them. Unless noted, calls come from the whole dose curve; as a rule, active = well fitted curve in the direction sought with a large enough effect in the repeat runs; inconclusive = weak or mixed curves; inactive = no such curve, though single readings can be large; an effect the other way counts as inactive or inconclusive.

Retinoic acid receptor RXR-alpha (Homo sapiens), sequence (P19793 whole entry, looked up): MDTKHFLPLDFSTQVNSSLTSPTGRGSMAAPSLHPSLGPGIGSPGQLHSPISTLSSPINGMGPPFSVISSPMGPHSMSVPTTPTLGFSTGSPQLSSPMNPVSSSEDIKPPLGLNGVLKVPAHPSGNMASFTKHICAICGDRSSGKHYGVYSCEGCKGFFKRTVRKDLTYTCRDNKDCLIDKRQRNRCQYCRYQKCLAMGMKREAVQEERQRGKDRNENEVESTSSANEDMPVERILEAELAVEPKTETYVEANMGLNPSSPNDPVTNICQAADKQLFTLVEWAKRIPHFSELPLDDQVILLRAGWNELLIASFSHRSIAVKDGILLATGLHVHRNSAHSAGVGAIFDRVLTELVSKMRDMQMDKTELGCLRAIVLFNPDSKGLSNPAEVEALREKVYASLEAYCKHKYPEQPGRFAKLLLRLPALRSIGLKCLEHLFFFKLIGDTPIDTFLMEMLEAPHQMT

With `CSC(=O)c1c(C(F)F)nc(C(F)(F)F)c(C(=O)SC)c1CC(C)C`, the Potency was 43.4 µM (active) in assay [1] and 54.2 µM (active) in assay [4]. In addition, the Potency result in assay [2], in assay [3], in [5] and in [6] was “inactive” in each case.
Regarding `CC(=O)[O-].CC(=O)[O-].CC(=O)[O-].[Cr+3]`, the Potency entry in [1], in [7], in assay [2], in assay [3], in assay [8] and in assay [5] was “inactive” in each case. In assay [9], the Potency entry was “inactive”.
As for `CC(=O)[O-].CC(=O)[O-].CC(=O)[O-].[Sb+3]`, the activity change, negative = cytotoxicity in [1] is -16.2% [at 5.95 µM]; in [3], -11.4% [at 6.95 µM]. Besides, the viability change, negative = cytotoxic is 0.879% [at 6.95 µM] in assay [7] and -1.02% [at 2.72 µM] in assay [5]. Besides, the activity, negative = cytotoxicity in assay [8] was 1.09% [at 3.27 µM]. Further, the activation in [6] was -1.15% [at 2.72 µM]; in [9], -1.11% [at 2.71 µM].
For `O=[N+]([O-])c1cc(C(F)(F)F)c(Cl)c([N+](=O)[O-])c1Nc1ncc(C(F)(F)F)cc1Cl`, the Potency was 4.9 µM (active) in assay [1]; 6.92 µM (active) in assay [7]; 12.3 µM (active) in assay [3]; 1.37 µM (active) in assay [4]; 11 µM (active) in assay [5].
As for `CSC(C)(C)/C=N/O`, the Potency result in assay [1], in assay [7], in assay [2], in assay [3], in [8] and in assay [4] was “inactive” each time. For the same molecule, the Potency result in [5] and in assay [6] was “inactive” in each case.
`O=[N+]([O-])C(Br)Br`: the Potency entry in assay [1], in [7], in assay [4], in assay [5] and in assay [6] was “inactive” throughout. Besides, the values for the Potency in assay [3] and in [8] were 55 µM (active) and 21.7 µM (active), respectively.
With `CCN(CC)CCN1C(=O)CN=C(c2ccccc2F)c2cc(Cl)ccc21`, the Potency result in [1], in assay [7], in assay [2], in assay [3], in [8] and in [4] was “inactive” each time. The Potency result in assay [5] and in assay [6] was “inactive” each time.
As to `CCCCn1cc[n+](C)c1` (tested in a mixture with another compound), the Potency entry in [1], in assay [7], in [2], in assay [3], in [5] and in assay [6] was “inactive” throughout. Besides, the Potency entry in [9] was “inactive”.
For the molecule `CCC(C)c1cccc(C(C)CC)c1O` (configuration not stated), the Potency result in assay [3], in assay [8] and in assay [4] was “inactive” each time.
For the molecule `CO/N=C(\C(=O)OC)c1ccccc1CO/N=C(\C)c1cccc(C(F)(F)F)c1`, the Potency entry in assay [2], in assay [3], in [5] and in assay [6] was “inactive” in each case. In addition, in assay [4], the Potency was 0.77 µM (active).
For the molecule `CC(C)C(Br)C(=O)NC(N)=O` (configuration not stated), the Potency entry in assay [1], in assay [7], in assay [2], in [3], in assay [8] and in assay [4] was “inactive” each time. The Potency result in assay [6] is “inactive”.
For `CCCCC(CC)COC(=O)c1ccccc1C(=O)OCC(CC)CCCC` (configuration not stated), the Potency entry in assay [1], in [2], in [8], in [5] and in assay [6] was “inactive” in each case.
As to `c1ccc(Nc2ccc(Nc3ccccc3)cc2)cc1`, the Potency entry in assay [7], in [2], in assay [3] and in assay [4] was “inactive” each time.
In the case of `ClC1=C(Cl)[C@]2(Cl)[C@@H]3[C@H]4C[C@H]([C@@H]5O[C@H]45)[C@@H]3[C@@]1(Cl)C2(Cl)Cl`, the Potency was 43.6 µM (active) in [1] and 27.3 µM (active) in [4]. The Potency entry in assay [7], in [3], in assay [8] and in assay [5] was “inactive” each time.
For `Nc1ccc(Cl)cc1C(=O)c1ccccc1F`, the Potency result in assay [1], in assay [7], in [3], in assay [8], in [4] and in [5] was “inactive” throughout.
In the case of `[O]=[Cr][O][Cr]=[O]`, the Potency entry in [1], in assay [7], in assay [8], in assay [4], in assay [5] and in assay [6] was “inactive” each time.
